The values that follow come from PubChem BioAssay (NCATS).

Several values for one entry are separate records, joined by “and”; a condition that tells them apart may be missing. Identical values can stand only once. Records with an inconclusive call do not appear. Values without a mark were called inactive. Activity calls are given as the source filed them. Calls come from the whole dose curve; as a rule, active = well fitted curve in the direction sought with a large enough effect; inconclusive = small, poorly fitted or top-dose-only effect, or another doubt; inactive = no such curve, though single readings can be large; an effect the other way counts as inactive or inconclusive.
Potency is the fitted concentration of half-maximal effect.

The first assay is described as follows: Viability qHTS for spleen associated tyrosine kinase inhibitor (SYKi) drug resistant MV4-11 cells (AID 1963824). Note: nearly all actives have a fitted effect of over 35% in size. As to conditions: SYKi-resistant MV4-11 viability, CellTiter-Glo, 72 h; series mostly up to 45 µM. The gist of the method: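 SYK inhibitor-resistant MV4-11 AML cells, 500 per well, added to predispensed compounds and incubated 72 hr at 37 C, 5% CO2. Viability measured by CellTiter-Glo luminescence after 10 min at room temperature.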
For orientation: In qHTS, concentration-response curves come from the screen itself.
Take `CCCCCCCCCCCCCCCCCCOCC(O)CO` (configuration not stated): the Potency result was “inactive”.

With `CC(C)c1cc(CNc2nc(Nc3cc(C4CC4)[nH]n3)cc(N3CCN(C)CC3)n2)on1`, the Potency is 23.1 nM (active).

`COc1cc(C(=O)NC2CCCNC2)cc(OC)c1OC` (configuration not stated): the Potency entry was “inactive”.

In the case of `COc1cc(-c2ccc(=O)[nH]n2)ccc1OC(F)F`, the Potency entry was “inactive”.

Consider `N=C(N)c1ccc2nc(-c3cc(CC(=O)N[C@@H](CC(=O)O)C(=O)O)cc(-c4cc(S(N)(=O)=O)ccc4O)c3O)[nH]c2c1`, for which the Potency entry is “inactive”.

On to `C[C@@H](O)[C@@H]1NC(=O)[C@H](CCCCN)NC(=O)[C@@H](Cc2c[nH]c3ccccc23)NC(=O)[C@H](Cc2ccccc2)NC(=O)[C@@H](NC(=O)[C@H](N)Cc2ccccc2)CSSC[C@@H](C(=O)N[C@H](CO)[C@@H](C)O)NC1=O`, for which the Potency entry was “inactive”.

For `CN1CCC[C@@H]1c1cccnc1`, the Potency entry is “inactive”.

`COc1cc(N2CCN(C)CC2)ccc1Nc1nccc(-c2cn(C)c3cnccc23)n1`: the Potency is 517 nM (active) and 590 nM (active).

Turning to `COc1cc(Cc2cnc(N)nc2N)cc(OC)c1OC`, the Potency result was “inactive”.

Regarding `O=C(CCCl)NCCc1ccccc1`, the Potency result was “inactive”.

`C[C@@H]1C[C@H]2[C@@H]3C[C@H](F)C4=CC(=O)C(Cl)=C[C@]4(C)[C@@]3(F)[C@@H](O)C[C@]2(C)[C@@]1(O)C(=O)CO`: the Potency is 11900 nM (active).

For `CC(C)COC(=O)c1ccc(N)cc1`, the Potency result was “inactive”.

On to `COc1ccc2c(c1)[C@]1(C[C@H]1c1ccc3c(/C=C/c4ccc(CN5C[C@@H](C)O[C@@H](C)C5)cc4)n[nH]c3c1)C(=O)N2`, for which the Potency is 332 nM (active).

On to `CCC1CCCCN1C(=O)n1ncc(C(O)(c2ccccc2)c2ccccc2)n1` (configuration not stated), for which the Potency is 5250 nM (active).

`O=C(O)CCCC[C@@H]1SC[C@@H]2NC(=O)N[C@@H]21`: the Potency result is “inactive”.

A further assay in a line: Cellular viability qHTS for adrenocortical cancer (ACC) cell line SW-13 (AID 1963989).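 For activity (max response): cells grown in serum-free medium with ITS supplement; % is set by controls: 0 for no effect and ±100 for the full control effect.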 Note: nearly all actives have a fitted effect of over 65% in size. As to conditions: SW-13 ACC cells viability, CellTiter-Glo, 48 h; activity (max response): stronger effect = lower value. Put shortly:
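48 h treatment, SW-13 in ITS/DMEM serum-free; doses up to 46 uM; readout CellTiter-Glo luminescence; curve fit four-parameter logistic.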
For `CCOC(=O)[C@H](CCc1ccccc1)N[C@@H](C)C(=O)N1[C@H](C(=O)O)C[C@@H]2CCC[C@@H]21`, the activity (max response) was 3.72% and 7.5%.

Regarding `Cc1c(O)cccc1C(=O)NC(CSc1ccccc1)C(O)CN1CC2CCCCC2CC1C(=O)NC(C)(C)C` (configuration not stated), the Potency is 28.2 µM (active).

In the case of `CC(C)(C)c1ccc(C(=O)CCCN2CCC(OC(c3ccccc3)c3ccccc3)CC2)cc1`, the Potency was 13 µM (active).

In the case of `NC12CC3CC(CC(C3)C1)C2`, the activity (max response) was 13.7% and -1.26%.

Take `CN1[C@@H]2CCC[C@H]1CC(NC(=O)c1nn(C)c3ccccc13)C2` (some centres not stated): the activity (max response) was 2.83%.

As to `CC(=O)Nc1ccc(C(=O)Nc2ccccc2N)cc1`, the Potency was 11.2 µM (active).

Regarding `Cc1ccc(S(=O)(=O)NC(=O)NN2CCCCCC2)cc1`, the activity (max response) was -2.59%.

For the compound `Cc1cc(O)c(-c2ccc([C@@H](C)CN(C)C)cc2)c2c1[nH]c(=O)c1sccc12`, the Potency was 0.0891 µM (active).

For the compound `O=C(/C=C/c1ccc(Cl)cc1)N1CCC2(CC1)CN(Cc1ccc(Cl)c(Cl)c1)C(=O)O2`, the activity (max response) was -3.3%.

Take `Cn1c([N+](=O)[O-])cnc1COC(N)=O`: the activity (max response) was -4.89%.

On to `CNCC(O)c1ccc(O)c(O)c1` (configuration not stated), for which the activity (max response) is 4.94%.

For the compound `CC(C)N(CCCNC(=O)Nc1ccc(C(C)(C)C)cc1)C[C@H]1O[C@@H](n2cc(Br)c3c(N)ncnc32)[C@H](O)[C@@H]1O`, the Potency is 28.2 µM (active).

In the case of `C[C@H](CN(C)C)Oc1nc(Nc2cc3cccc(Cl)c3cn2)cnc1C#N`, the activity (max response) is -6.08%.

As to `CCC1Nc2cc(Cl)c(S(N)(=O)=O)cc2S(=O)(=O)N1` (configuration not stated), the activity (max response) is 2.08%.

As to `Cc1cc2c(C(C)C)c(O)c(O)c(C=O)c2c(O)c1-c1c(C)cc2c(C(C)C)c(O)c(O)c(C=O)c2c1O`, the Potency is 10 µM (active).

In the case of `COc1ccc(CCN2CCC(Nc3nc4ccccc4n3Cc3ccc(F)cc3)CC2)cc1`, the Potency is 20.6 µM (active).

For `COC1CCC(N2C(=O)CNc3ncc(-c4ccc(C(C)(C)O)nc4)nc32)CC1` (configuration not stated), the Potency was 15.8 µM (active).

Consider `CC(=O)N1CCC[C@H]1C(=O)N[C@@H](Cc1cnc[nH]1)C(=O)N[C@@H](CO)C(=O)N[C@@H](CS)C(=O)N[C@@H](CC(N)=O)C(N)=O`, for which the activity (max response) was -17.6%.

Turning to `CN1CCN(c2ccc3nc(-c4c(N)c5c(F)cccc5[nH]c4=O)[nH]c3c2)CC1`, the Potency was 15.8 µM (active).

`OC1(c2ccc(Cl)c(C(F)(F)F)c2)CCN(CCCC(c2ccc(F)cc2)c2ccc(F)cc2)CC1`: the Potency was 4.11 µM (active).

For the compound `CN1CCCN=C1/C=C/c1cccs1`, the activity (max response) is 0.0735% and 9.48%.

For the compound `CCCCCCCCCCCCCCCC[N+](C)(C)CCN(Cc1ccc(OC)cc1)c1ncccn1`, the Potency was 20.6 µM (active).
